Results taken from PubChem BioAssay AID1159580 (chemical genetic matrix, 2015).
Where “and” joins values, the source holds several entries; their conditions need not be identical. Equal entries are not always repeated. Hit rate of the full screen: of about 5,500 compounds, about 2,000 (36%) were called active. Roughly 18% stayed inconclusive and do not appear here. Rule as the data show it: active = normalized growth mostly below about 0.91 (no sharp cut-off); inconclusive = no clear call, values can overlap the other calls; inactive = mostly above about 0.92. Some of the results follow.

Experiment: chemical genetic growth profiling, strain panel (AID 1159580);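 also: tested at 20 µM; growth read once vehicle control cultures reached saturation at 30 °C; 1 = growth at the plate median or of vehicle wells; lower values mean less growth of the strain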
Conditions: S. cerevisiae deletion strains, growth OD
[1] = locus YAL013W, strain DEP1, hits give low values
[2] = locus YBR229C, strain ROT2, hits give low values
[3] = locus YDL101C, strain DUN1, hits give low values
[4] = locus YEL061C, strain CIN8, hits give low values
[5] = locus YGR078C, strain PAC10, hits give low values
[6] = locus YHR030C, strain SLT2, hits give low values
[7] = locus YJR043C, strain POL32, hits give low values
[8] = locus YLR039C, strain RIC1, hits give low values
[9] = locus YLR262C, strain YPT6, hits give low values
[10] = locus YMR307W, strain GAS1, hits give low values
[11] = locus YNL128W, strain TEP1, hits give low values
[12] = locus YNL153C, strain GIM3, hits give low values
[13] = locus YPL241C, strain CIN2, hits give low values
[14] = locus YDR150W, strain NUM1, hits give low values
[15] = locus YJR075W, strain HOC1, hits give low values
[16] = locus YNL322C, strain KRE1, hits give low values
[17] = locus YPL055C, strain LGE1, hits give low values

Measured: normalized growth

CC[C@]12CCCN3CCc4c(n(c5ccccc45)[C@](O)(C(=O)OC)C1)[C@@H]32
inactive: [1] 0.984 | locus YAL021C, strain ccr4, hits give low values 0.986 | locus YAL026C, strain drs2, hits give low values 0.983 | locus YAL030W, strain snc1, hits give low values 0.984 | locus YBL061C, strain skt5, hits give low values 0.979 | locus YBR009C, strain hhf1, hits give low values 0.999 | locus YBR021W, strain FUR4, hits give low values 0.998 | locus YBR023C, strain chs3, hits give low values 0.991 | locus YBR171W, strain sec66, hits give low values 0.983 | [2] 0.951 | locus YBR231C, strain swc5, hits give low values 0.994 | locus YBR279W, strain paf1, hits give low values 0.98 | locus YCL011C, strain gbp2, hits give low values 0.985 | locus YCL016C, strain dcc1, hits give low values 0.966 | locus YCL029C, strain bik1, hits give low values 0.978 | locus YCL061C, strain MRC1, hits give low values 0.986 | locus YCL069W, strain vba3, hits give low values 0.987 | locus YCR088W, strain abp1, hits give low values 0.981 | locus YDL005C, strain med2, hits give low values 0.96 | locus YDL035C, strain GPR1, hits give low values 0.966 | locus YDL040C, strain nat1, hits give low values 0.989 | locus YDL074C, strain BRE1, hits give low values 0.991 | [3] 0.977 | locus YDL185W, strain tfp1, hits give low values 0.964 | locus YDL192W, strain arf1, hits give low values 0.979 | locus YDR001C, strain nth1, hits give low values 0.98 | locus YDR069C, strain doa4, hits give low values 0.991 | locus YDR101C, strain arx1, hits give low values 0.964 | locus YDR137W, strain rgp1, hits give low values 0.954 | locus YDR159W, strain sac3, hits give low values 1.01 | locus YDR162C, strain NBP2, hits give low values 0.97 | locus YDR195W, strain ref2 0.952 | locus YDR297W, strain sur2, hits give low values 0.99 | locus YDR318W, strain mcm21, hits give low values 1 | locus YDR334W, strain swr1, hits give low values 0.975 | locus YDR335W, strain msn5, hits give low values 0.979 | locus YDR388W, hits give low values 0.978 | locus YDR392W, strain spt3, hits give low values 0.946 | locus YDR502C, strain sam2, hits give low values 0.978 | locus YEL003W, strain gim4, hits give low values 0.984 | locus YEL037C, strain rad23, hits give low values 0.979 | locus YEL061C, strain CIN8 (second series), hits give low values 0.986 | [4] 0.982 | locus YER015W, strain faa2, hits give low values 0.985 | locus YER016W, strain bim1, hits give low values 0.969 | locus YER110C, hits give low values 0.979 | locus YER111C, strain swi4, hits give low values 0.978 | locus YER155C, strain BEM2 (second series), hits give low values 0.958 | locus YER155C, strain BEM2, hits give low values 0.995 | locus YER167W, strain BCK2, hits give low values 0.996 | locus YFR010W, strain ubp6, hits give low values 0.998 | locus YGL078C, strain dbp3, hits give low values 0.997 | locus YGL086W, strain mad1, hits give low values 0.977 | locus YGL167C, strain pmr1, hits give low values 0.979 | locus YGL173C, strain kem1, hits give low values 0.984 | locus YGL227W, strain vid30, hits give low values 0.981 | locus YGL240W, strain doc1, hits give low values 1.02 | locus YGL248W, strain PDE1, hits give low values 0.993 | locus YGL253W, strain hxk2, hits give low values 0.981 | [5] 0.982 | locus YGR135W, strain pre9, hits give low values 1.04 | locus YGR252W, strain gcn5, hits give low values 1.07 | locus YHR013C, strain ard1, hits give low values 0.953 | locus YHR027C, strain rpn1, hits give low values 0.991 | [6] 0.992 and 0.98 | locus YHR079C, strain IRE1 (second series), hits give low values 0.961 | locus YHR079C, strain IRE1, hits give low values 0.964 | locus YHR094C, strain hxt1, hits give low values 0.981 | locus YHR129C, strain ARP1, hits give low values 0.988 | locus YHR142W, strain chs7, hits give low values 0.964 | locus YHR200W, strain rpn10, hits give low values 0.971 | locus YIL066C, strain RNR3, hits give low values 0.977 | locus YIL073C, strain SPO22, hits give low values 0.965 | locus YIL125W, strain kgd1, hits give low values 0.988 | locus YIR030C, strain dcg1, hits give low values 0.99 | locus YJL092W, strain hpr5, hits give low values 0.993 | locus YJL095W, strain BCK1 (second series), hits give low values 0.973 | locus YJL095W, strain BCK1, hits give low values 1.01 and 0.994 | locus YJL115W, strain asf1, hits give low values 1 | locus YJL129C, strain trk1, hits give low values 0.974 | locus YJL134W, strain LCB3, hits give low values 0.99 | locus YJL154C, strain vps35, hits give low values 0.968 | locus YJL164C, strain tpk1, hits give low values 0.997 | locus YJL166W, strain qcr8, hits give low values 1.01 | locus YJL168C, strain set2, hits give low values 0.984 | locus YJL187C, strain SWE1 (second series), hits give low values 0.979 | locus YJL187C, strain SWE1, hits give low values 0.985 | [7] 0.977 | locus YJR066W, strain TOR1, hits give low values 0.925 | locus YKL009W, strain mrt4, hits give low values 0.985 | locus YKL068W, hits give low values 0.987 | locus YKL085W, strain MDH1 (second series), hits give low values 0.997 | locus YKL085W, strain MDH1, hits give low values 0.997 | locus YKL160W, strain elf1, hits give low values 0.962 | locus YKR001C, strain vps1, hits give low values 0.977 | locus YKR026C, strain gcn3, hits give low values 0.988 | locus YKR091W, strain srl3, hits give low values 0.982 | locus YLL001W, strain dnm1, hits give low values 0.986 | locus YLL026W, hits give low values 1 | locus YLL041C, strain sdh2, hits give low values 0.987 | locus YLR027C, strain aat2, hits give low values 0.989 | [8] 1.03 | locus YLR058C, strain SHM2, hits give low values 0.976 | locus YLR102C, strain apc9, hits give low values 0.982 | locus YLR113W, strain HOG1, hits give low values 0.976 | locus YLR221C, strain rsa3, hits give low values 1 | locus YLR258W, strain gsy2, hits give low values 0.964 | locus YLR262C, strain YPT6 (second series), hits give low values 0.977 | [9] 0.912 | locus YLR268W, strain sec22, hits give low values 0.963 | locus YLR320W, strain mms22, hits give low values 0.995 | locus YLR330W, strain CHS5, hits give low values 0.988 | locus YLR342W, strain FKS1 (second series), hits give low values 0.997 | locus YLR342W, strain FKS1, hits give low values 0.989 | locus YLR357W, strain rsc2, hits give low values 0.953 | locus YLR370C, strain arc18, hits give low values 0.975 | locus YLR371W, strain rom2, hits give low values 0.987 | locus YLR384C, strain iki3, hits give low values 0.977 | locus YLR418C, strain cdc73, hits give low values 0.989 | locus YML016C, strain PPZ1, hits give low values 0.991 | locus YML032C, strain rad52, hits give low values 0.967 | locus YML120C, strain ndi1, hits give low values 0.99 | locus YML124C, strain tub3, hits give low values 0.989 | locus YMR058W, strain fet3, hits give low values 0.983 | locus YMR078C, strain ctf18, hits give low values 0.977 | locus YMR125W, strain sto1, hits give low values 0.98 | locus YMR129W, hits give low values 0.985 | locus YMR205C, strain PFK2, hits give low values 0.97 | locus YMR223W, strain ubp8, hits give low values 1.03 | locus YMR231W, strain pep5, hits give low values 0.982 | [10] 0.967 | locus YNL067W, strain RPL9B, hits give low values 0.987 | locus YNL071W, strain lat1, hits give low values 0.981 | [11] 0.974 | [12] 0.994 | locus YNL183C, strain NPR1, hits give low values 0.915 | locus YNL209W, strain ssb2, hits give low values 0.988 | locus YNL233W, strain BNI4, hits give low values 0.99 | locus YNL248C, strain rpa49, hits give low values 0.99 | locus YNL250W, strain rad50, hits give low values 0.984 | locus YNL271C, strain bni1, hits give low values 0.986 | locus YNL298W, strain CLA4, hits give low values 0.987 | locus YNL307C, strain MCK1, hits give low values 0.981 | locus YNL322C, strain KRE1 (second series), hits give low values 0.969 | locus YNR049C, strain mso1, hits give low values 0.978 | locus YNR052C, strain pop2, hits give low values 0.993 | locus YOL012C, strain htz1 0.992 | locus YOL147C, strain pex11, hits give low values 0.989 | locus YOR001W, strain rrp6, hits give low values 1.02 | locus YOR061W, strain CKA2, hits give low values 0.976 | locus YOR069W, strain VPS5, hits give low values 0.992 | locus YOR070C, strain gyp1, hits give low values 0.995 | locus YOR080W, strain dia2, hits give low values 0.972 | locus YOR083W, strain WHI5, hits give low values 0.98 | locus YOR106W, strain vam3, hits give low values 0.984 | locus YOR136W, strain idh2, hits give low values 0.969 | locus YOR144C, strain elg1, hits give low values 0.984 | locus YOR184W, strain ser1, hits give low values 0.98 | locus YOR231W, strain MKK1, hits give low values 1.01 | locus YOR265W, strain rbl2, hits give low values 0.995 | locus YOR270C, strain vph1, hits give low values 0.988 | locus YOR290C, strain snf2, hits give low values 0.979 | locus YOR316C, strain cot1, hits give low values 0.968 | locus YPL051W, strain arl3, hits give low values 0.971 | locus YPL078C, strain atp4, hits give low values 0.973 | locus YPL106C, strain sse1, hits give low values 0.959 | locus YPL240C, strain hsp82, hits give low values 0.985 | [13] 0.967 | locus YPL256C, strain CLN2, hits give low values 0.984 | locus YPR119W, strain clb2, hits give low values 0.975 | locus YPR141C, strain kar3, hits give low values 0.979 | locus YPR163C, strain tif3, hits give low values 0.974 | locus YPR167C, strain met16, hits give low values 0.995 | strain wtn01, hits give low values 1

CCOC(=O)C1=CC2(CC)CCCN3CCc4c(n1c1ccccc41)C32 (stereo not given)
inactive: locus YAL040C, strain CLN3, hits give low values 1 | locus YCL061C, strain MRC1 (second series), hits give low values 1 | [14] 1 | locus YDR363W, strain ESC2, hits give low values 1 | locus YER002W, strain NOP16, hits give low values 1.02 | [5] 0.999 | locus YGR229C, strain SMI1, hits give low values 1.01 | [15] 0.984 | [10] 1.01 | [12] 0.989 | locus YNL175C, strain NOP13, hits give low values 1.03 | locus YNL197C, strain WHI3, hits give low values 1.03 | locus YNL224C, strain SQS1, hits give low values 1.01 | [16] 0.983 | locus YOR083W, strain WHI5 (second series), hits give low values 1.01 | [17] 1.02 | [13] 0.997

CCOC(=O)c1c(C)n(-c2ccccc2)c2ccc(O)cc12
inactive: [1] 0.998 | [2] 1 | [3] 0.995 | [14] 1 | [4] 0.965 | [5] 0.995 | [6] 0.923 | locus YHR087W, strain rtc3, hits give low values 0.993 | [7] 1.03 | [15] 0.989 | [8] 1.02 | locus YLR058C, strain SHM2 (second series), hits give low values 0.985 | locus YLR085C, strain ARP6, hits give low values 0.931 | [9] 0.984 | locus YML094W, strain GIM5, hits give low values 0.94 | locus YMR219W, strain ESC1, hits give low values 0.999 | locus YMR263W, strain SAP30, hits give low values 0.956 | [11] 0.99 | [12] 0.976 | [16] 0.998 | locus YNR030W, strain Alg12, hits give low values 0.963 | [17] 0.982 | [13] 0.979 | locus YPR135W, strain CTF4, hits give low values 0.911
